From ChEMBL document CHEMBL3988442, “University of Dundee, Small-Polar-MMV Screening Library” (2021) come the findings set out here.

Assay [1] concerns the target T1, Aspartate--tRNA(Asp/Asn) ligase (Mycobacterium tuberculosis (strain ATCC 25618 / H37Rv)) (UniProt P9WFW3). Further: in the data most compounds retested in dose-response had high values.
T1 sequence (whole entry): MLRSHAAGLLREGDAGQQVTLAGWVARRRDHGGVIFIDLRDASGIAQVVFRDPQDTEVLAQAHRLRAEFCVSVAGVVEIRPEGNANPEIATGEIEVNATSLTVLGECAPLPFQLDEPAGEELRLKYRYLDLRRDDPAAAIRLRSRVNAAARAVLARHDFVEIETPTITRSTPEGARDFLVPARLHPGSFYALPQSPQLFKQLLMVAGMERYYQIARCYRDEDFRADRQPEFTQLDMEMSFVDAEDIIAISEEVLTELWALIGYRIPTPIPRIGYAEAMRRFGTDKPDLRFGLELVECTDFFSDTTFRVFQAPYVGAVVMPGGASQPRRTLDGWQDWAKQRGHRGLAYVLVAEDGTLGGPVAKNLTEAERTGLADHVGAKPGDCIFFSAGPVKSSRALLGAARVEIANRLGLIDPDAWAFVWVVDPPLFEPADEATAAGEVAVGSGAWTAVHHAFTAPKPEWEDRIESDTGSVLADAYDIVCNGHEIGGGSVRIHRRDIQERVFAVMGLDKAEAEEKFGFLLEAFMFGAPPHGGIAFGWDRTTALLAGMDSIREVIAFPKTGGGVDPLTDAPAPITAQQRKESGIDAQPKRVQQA
The assay is described as follows: Assay for Asp RNA synthetase-1 from Mycobacterium tuberculosis. Also on record: scale not given: direction of the effect not stated beside the values. The class given is functional. The following applies: 30 µM.

The target in assay [2] is Shiga toxin 2 (Escherichia coli O157:H7) (UniProt P09385+P09386). As to the kind of experiment: E. coli 0.157:H7 Shiga Toxin SOP - stx2 screening assay. Type of assay: functional. Also on record: scale not given: direction of the effect not stated beside the values. The following applies: 30 µM.

Consider `CCCS(=O)(=O)N1CCC2(CN(c3cnn(C)c3)C(=O)CN2C)C1` (stereo unspecified), for which the Percent Effect in assay [1] was -0.662%; in assay [2] it was -13.9%.

Consider `COc1c(C2CCCN2C(=O)c2ccc3cc[nH]c3c2)c(C)nn1C` (stereo unspecified), for which the results for the Percent Effect in assay [1] and in assay [2] were -1.15% and 3.54%, respectively.

On to `Cn1nccc1C1CCN(CC(O)c2cccc(F)c2)CC1` (stereo unspecified), for which the Percent Effect was -1.6% in assay [1] and -15.8% in assay [2].

For `c1coc(-c2nnc(CN3CCCC(CN4CCCCCC4)C3)o2)c1` (stereo unspecified), the Percent Effect in assay [1] was 2.88%; in assay [2] it was -14.6%.

`O=C(c1ccn[nH]1)N1CCCC(n2cncn2)C1` (stereo unspecified): the Percent Effect was -5.6% in assay [1] and -25% in assay [2].

Consider `Cc1nc(C)n(CC2CCCN2CC(=O)NCc2ccco2)n1` (stereo unspecified), for which the Percent Effect in assay [1] is 4.57%; in assay [2], -5.68%.

With `CN(C)C(=O)CC1CC2(CCN(C(=O)N(C)C)CC2)Oc2ccccc21` (stereo unspecified), the Percent Effect in assay [1] was 1%; in assay [2] it was -12.4%.

`O=C(NCCOc1ccc(F)c(F)c1)NCc1ccncc1`: the Percent Effect in assay [1] is -0.948%; in assay [2] it was -4.38%.

In the case of `O=C(c1ccco1)N1CCOCC2(CCN(C3CCOCC3)C2)C1` (stereo unspecified), the Percent Effect in assay [1] is 8.62%; in assay [2], -31.1%.

In the case of `CCc1n[nH]c(C2CN(CCc3cccs3)CCO2)n1` (stereo unspecified), the Percent Effect was -6.83% in assay [1] and -38.7% in assay [2].

As to `CS(=O)(=O)NCc1ncn2c1CN(C(=O)CC1CCCC1)CCC2`, the results for the Percent Effect in assay [1] and in assay [2] were -2.09% and -6.05%, respectively.

With `COCC(=O)N1CCC(c2noc3nc(C)cc(C(F)(F)F)c23)CC1`, the Percent Effect in assay [1] is 3.71%; in assay [2], -10.9%.

For the compound `CCC(NC(=O)c1ccco1)c1ccccc1OCC(=O)N1CCCC1` (stereo unspecified), the Percent Effect in assay [1] was 0.611%; in assay [2] it was -10.6%.

Turning to `Cc1nc(C)n(CC2CN(CCCOc3ccccc3C)CCO2)n1` (stereo unspecified), the Percent Effect in assay [1] was found to be 1.31%; in assay [2], 4.82%.

Take `CCn1c(C)nnc1CN(C)C1CCN(Cc2cnc(C)cn2)C1` (stereo unspecified): the Percent Effect in assay [1] is 2.78%; in assay [2], -19%.

With `COc1ccccc1C(O)CNCc1c(C(C)C)nn(C)c1N(C)C` (stereo unspecified), the Percent Effect was -6.86% in assay [1] and 9.26% in assay [2].

As to `CNC(=O)CSc1nc2c(cnn2Cc2ccc(F)cc2)c(=O)[nH]1`, the Percent Effect in assay [1] is -1.18%; in assay [2], -8.43%.

`CCn1cc(CNC2CC(=O)N(CCc3cccc(Cl)c3)C2)cn1` (stereo unspecified): the Percent Effect in assay [1] was -2.05%; in assay [2], -2.75%.

In the case of `COc1ccc(OCC(=O)NC(C)c2ccccc2)c(C(=O)O)c1` (stereo unspecified), the Percent Effect in assay [1] was -1.11%; in assay [2] it was -9.07%.

On to `CS(=O)(=O)N1CC[C@H]2O[C@H](C(=O)NCCc3ccncc3)CC[C@H]21`, for which the figures for the Percent Effect in assay [1] and in assay [2] were 7.02% and -26%, respectively.

Turning to `CN(C)C(=O)N1CCN(Cc2nnc(C(C)(C)C)o2)CC1`, the Percent Effect was -2.73% in assay [1] and 3.28% in assay [2].

For `O=C1CC(c2ccc(C(=O)O)cc2)c2ncn(-c3ccccc3)c2N1` (stereo unspecified), the Percent Effect is 19.5% in assay [1] and -25.4% in assay [2].

Take `CC(C)NC(=O)N1CCc2ncc(CN3CCOCC3)n2CC1`: the Percent Effect in assay [1] turned out to be 3.1%; in assay [2], 0.463%.

In the case of `O=C(NCCc1ccn(-c2ccccc2)n1)N1CCC1`, the Percent Effect was 1.53% in assay [1] and -11.7% in assay [2].

Consider `NC(=O)c1csc(C(=O)N2CCCC(n3ccnc3)C2)c1` (stereo unspecified), for which the Percent Effect was -4.35% in assay [1] and 0.351% in assay [2].

Consider `CCS(=O)(=O)N1CC[C@]2(C[C@@H](OCC3CC3)CO2)C1`, for which the Percent Effect was -1.4% in assay [1] and 11% in assay [2].

For `COCCN1C(=O)CCC12CCN(C(=O)NC(C)C)CC2`, the Percent Effect in assay [1] is -3.16%; in assay [2], 6%.

Consider `CS(=O)(=O)N1Cc2ccccc2C2(CCN(C(=O)c3ccno3)CC2)C1`, for which the values for the Percent Effect in assay [1] and in assay [2] were 1.46% and -6.76%, respectively.

Consider `Cc1nn(C)c2c(NCc3ccccc3F)nc(C3CC3)nc12`, for which the values for the Percent Effect in assay [1] and in assay [2] were 12.5% and -20.5%, respectively.

As to `CN(C)C(CNC(=O)NCCc1cccc(O)c1)c1ccco1` (stereo unspecified), the Percent Effect in assay [1] is 2.5%; in assay [2], -5.55%.

Turning to `COc1c(C2CCCN2C(=O)c2cccc(C(N)=O)c2)c(C)nn1C` (stereo unspecified), the Percent Effect worked out at 0.375% in assay [1] and 18% in assay [2].

Regarding `CCCN1CCCn2nc(CNS(=O)(=O)c3cccc(C#N)c3)cc2C1`, the Percent Effect in assay [1] is -1.36%; in assay [2], 28.5%.

In the case of `Cc1nc(C)c(C(=O)NCCNC(=O)Cc2ccccc2)s1`, the Percent Effect in assay [1] was -1.6%; in assay [2] it was 11.1%.

For `COCc1noc(C2(c3ccc(OC)cc3)CCOCC2)n1`, the results for the Percent Effect in assay [1] and in assay [2] were -1.75% and 1.38%, respectively.

Regarding `O=C([C@@H]1COC[C@H]2CN(C3CCOCC3)C[C@H]21)N1CCCCO1`, the Percent Effect is 6.99% in assay [1] and -23.5% in assay [2].

Regarding `CN(C)CC1(O)CCN(S(=O)(=O)c2ccc(F)cc2)C1` (stereo unspecified), the Percent Effect in assay [1] is -0.491%; in assay [2], 12.7%.

As for `Cc1nccn1C1CCCN(C(=O)c2ccc3c(c2)COC3)C1` (stereo unspecified), the figures for the Percent Effect in assay [1] and in assay [2] were -1.72% and -16.7%, respectively.

As to `CC(C)NS(=O)(=O)c1cc(C(=O)O)cc(-c2ccccc2CN(C)C)c1`, the Percent Effect is 1.25% in assay [1] and -13.2% in assay [2].
